The source made the active and inactive calls. The calls were made as follows: active = hit-call score of the fitted dose curve at least 0.9, where 1 is the maximum; inactive = score below 0.9.

Chain of Transcription factor Sp1 (Homo sapiens) (P08047 whole entry, looked up): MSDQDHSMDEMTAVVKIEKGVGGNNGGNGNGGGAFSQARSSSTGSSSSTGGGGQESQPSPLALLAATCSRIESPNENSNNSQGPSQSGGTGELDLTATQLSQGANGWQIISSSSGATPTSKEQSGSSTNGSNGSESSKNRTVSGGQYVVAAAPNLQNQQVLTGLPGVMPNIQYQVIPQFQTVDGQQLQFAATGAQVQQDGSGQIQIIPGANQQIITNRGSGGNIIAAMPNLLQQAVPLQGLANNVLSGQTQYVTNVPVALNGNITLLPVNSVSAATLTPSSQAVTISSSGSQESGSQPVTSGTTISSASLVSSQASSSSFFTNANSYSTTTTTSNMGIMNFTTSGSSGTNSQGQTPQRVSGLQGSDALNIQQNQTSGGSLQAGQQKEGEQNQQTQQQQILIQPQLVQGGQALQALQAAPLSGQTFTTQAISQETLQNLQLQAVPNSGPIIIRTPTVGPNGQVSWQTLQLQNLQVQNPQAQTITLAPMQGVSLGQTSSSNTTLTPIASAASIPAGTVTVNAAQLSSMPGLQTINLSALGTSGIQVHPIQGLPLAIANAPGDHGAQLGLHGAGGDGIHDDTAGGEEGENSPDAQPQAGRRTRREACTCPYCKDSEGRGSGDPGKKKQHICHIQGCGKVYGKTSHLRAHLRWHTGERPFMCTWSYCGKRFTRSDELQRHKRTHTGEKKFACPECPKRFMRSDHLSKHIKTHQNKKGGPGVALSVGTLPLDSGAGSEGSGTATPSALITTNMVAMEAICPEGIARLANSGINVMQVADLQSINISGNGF

The target in this experiment is Transcription factor Sp1 (Homo sapiens) (UniProt P08047). Description: ATG_Sp1_CIS: Attagene CIS-FACTORIAL HepG2 Assay for human Specificity Protein 1 (Sp1) (AID 2282961). The settings on record: HepG2 Sp1 cis-reporter transcription, actives raise or lower the signal. As for the experimental part:
ATG_CIS is a cell-based, multiplexed-readout assay that uses HepG2, a human liver cell line, with measurements taken at 24 hours after chemical dosing in a 24-well plate.ATG_Sp1_CIS is one of 52 assay component(s) measured or calculated from the ATG_CIS assay. It is designed to make measurements of mRNA induction, a form of inducible reporter, as detected with fluorescence intensity signals by Reverse transcription polymerase chain reaction (RT-PCR) and Capillary electrophoresis technology.Data from the assay component ATG_Sp1_CIS was analyzed into 1 assay endpoint. This assay endpoint, ATG_Sp1_CIS, was analyzed with bidirectional fitting relative to DMSO as the negative control and baseline of activity. Using a type of inducible reporter, measures of mRNA for gain or loss-of-signal activity can be used to understand the reporter gene at the transcription factor-level as they relate to the gene SP1. Furthermore, this assay endpoint can be referred to as a primary readout, because this assay has produced multiple assay endpoints where this one serves a reporter gene function. To generalize the intended target to other relatable targets, this assay endpoint is annotated to the dna binding intended target family, where the subfamily is zinc finger.
Human liver HepG2 cells are transiently transfected with multiple reporter transcription units (MRTUs) in 6-well plates using FuGene 6 reagent (Roche; 3 ml FuGene/1 mg DNA). The MRTU constructs are regulated by a cis-regulating element (promoter). […] A major difference between the CIS and TRANS system is that in CIS activities of endogenous TFs are measured, whereas the TRANS assay evaluates changes in activities of exogenous, chimeric NR-Gal4 proteins. […] At the end of 24 hour incubation, total RNA was isolated using TriZol reagent (Invitrogen). The isolated RNA is then reverse-transcribed using oligo(dT) primer and Mo-MLV reverse transcriptase (Invitrogen) with DNAse I (Ambion) treatment for 30 min. The one-tenth of the produced cDNA was amplified by PCR using Taq DNA polymerase (Invitrogen) and two reporter sequence-specific primers. The PCR products were fluorescently labeled by primer extension with 6-arboxyfluorescein (6-FAM) 5'-labeled reporter sequence-specific primer (2 min at 95 C, 20 s at 68 C and 10 min at 72 C) and these products were digested with 5U of HpaI (New England Biolabs) for 2h at 37 C. The fragments were purified using Qiaquick PCR columns (Qiagen), analyzed on an ABI 3130xL genetic analyzer (Applied Biosystems) with peak positions identified by using a set of X-rhodamine (ROX)-labeled MapMarker1000 molecular weight standards (BioVentures). The raw capillary electrophoresis data was processed using Attagraph software (Attagene).
In the case of `C1CCC(C2CCCCC2)CC1`, the compound was classed as inactive.
The same measure, in the same setting: next, `Clc1cccc(Cl)c1`: “inactive”; `CC(C)(C)c1ccccc1O`: “inactive”; `CCOC(=O)Cc1ccccc1`: “inactive”.
The same measure, in the same setting: next, `OC[P+](CO)(CO)CO`: “inactive”; `C=C(C)[C@@H]1CC=C(C=O)CC1`: “inactive”.
On the same count and under the same terms, next, `CC(C)(COCC1CO1)COCC1CO1` (stereo not given): “inactive”; `N#CS`: “inactive”.
With `O=C(Cc1ccccc1)OCCc1ccccc1`, the compound was classed as inactive.
Broadly, the AC50 is the concentration giving half of the maximal activity seen. Regarding `C[C@@H]1O[C@@H](O[C@H]2C[C@@H](O)[C@]3(CO)[C@H]4[C@H](O)C[C@]5(C)[C@@H](C6=CC(=O)OC6)CC[C@]5(O)[C@@H]4CC[C@]3(O)C2)[C@H](O)[C@H](O)[C@H]1O`, the AC50 is 0.0716 µM (active).
With `NC(=O)CCl`, the compound was classed as inactive.
For the compound `O=C(CCl)Nc1ccccc1`, the AC50 is 25.8 µM (active).
With `Oc1c(Br)cc(Br)cc1Br`, the AC50 was 25.9 µM (active).
Consider `Cc1cc(Cl)ccc1O`, for which the compound was called inactive.
On the same count and under the same terms, next, `FC(F)OCC(F)(F)C(F)(F)F`: “inactive”.
On the same count and under the same terms, next, `N#Cc1ccccc1Cl`: “inactive”; `CCOC(=O)c1ccccc1S(=O)(=O)NC(=O)Nc1nc(Cl)cc(OC)n1`: “inactive”; `NNCCO`: “inactive”.
For `C[C@]12CC[C@@H](O)C[C@@H]1CC[C@@H]1[C@@H]2CC[C@]2(C)C(=O)CC[C@@H]12`, the result was inactive.
The same measure, in the same setting: next, `CN(N=O)C(N)=O`: “inactive”; `C=CCOC(F)(C(F)(F)F)C(F)(F)F`: “inactive”; `Cc1cc(-c2cc(C)c(N)c(C)c2)cc(C)c1N`: “inactive”.
Same read-out and setting: next, `CCCSP(=S)(OCC)Oc1ccc(SC)cc1` (stereo not given): “inactive”.
Still for that read-out and setting: next, `OC(Cc1ccccc1Cl)(Cn1cncn1)C1(Cl)CC1` (stereo not given): “inactive”; `O=[N+]([O-])c1cccc2ccccc12`: “inactive”; `OC(c1ccc(Cl)cc1)(c1ccc(Cl)cc1)c1cccnc1`: “inactive”.
Turning to `CC(C)C(C)(N)C#N` (stereo not given), the result was inactive.
The same measure, in the same setting: next, `Nc1c(Oc2ccccc2)cc(O)c2c1C(=O)c1ccccc1C2=O`: “inactive”.
Regarding `O=[N+]([O-])c1ccccc1O`, the result was inactive.
The same measure, in the same setting: next, `CC(C)[N+](=O)[O-]`: “inactive”.
The same measure, in the same setting: next, `O=C(O)C1(c2ccc3c(c2)OC[C@H](Cc2ccc(-c4ccccc4)cc2)[C@H]3O)CCCC1`: “inactive”; `c1cc[c]([Sb]([c]2ccccc2)[c]2ccccc2)cc1`: “inactive”.
Still for that read-out and setting: next, `c1ccc(-c2cccc(-c3ccccc3)c2)cc1`: “inactive”; `C#C[C@]1(O)CC[C@H]2[C@@H]3CCC4=CC(=O)CC[C@]4(C)[C@H]3CC[C@@]21C`: “inactive”.
Turning to `Oc1c(Cl)cc(Cl)cc1Cl`, the outcome was inactive.
As for `c1csc(-c2ccc(-c3cccs3)s2)c1`, the compound was classed as inactive.
Regarding `CN(C)[C@@H]1C(=O)C(C(N)=O)=C(O)[C@@]2(O)C(=O)C3=C(O)c4c(O)ccc(Cl)c4[C@@](C)(O)[C@H]3C[C@@H]12`, the outcome was inactive.
On the same count and under the same terms, next, `CC(=O)C(F)(F)C(F)(F)F`: “inactive”.
Take `[Cl][Sn]([c]1ccccc1)([c]1ccccc1)[c]1ccccc1`: the AC50 was 1.66 µM (active).
Take `O=C(NC(=O)c1c(F)cccc1F)Nc1ccc(Cl)cc1`: the outcome was inactive.

Source of the values: PubChem BioAssay (EPA / NIEHS).
